This is an account of results in PubChem BioAssay (NCATS).

Unmarked numbers belong to inactive results. Results filed as inconclusive are left out. Active and inactive are the calls of the source. Unless noted, calls come from the whole dose curve; as a rule, active = well fitted curve in either direction with a large enough effect (not every such curve was filed as active); inconclusive = small, poorly fitted or top-dose-only effect, or another doubt; inactive = flat fitted curve, though single readings scatter.

For assay [1], the target named is Lysosomal acid glucosylceramidase (Homo sapiens) (UniProt P04062). The assay is described as follows: Glucocerebrosidase-p2 (AID 348; in the data active = potency below about 10 µM; note: potency is the fitted concentration of half-maximal effect). The note with it: purified GBA, blue fluorogenic substrate, 40 min. The method, boiled down:
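Compounds titrated from 0.6 nM upwards against 0.2 nM enzyme in pH 5.9 citric acid/KH2PO4, taurocholate, tween-20; blue fluorogenic substrate 80 uM, 40 min room temperature, stopped and read Ex 365/Em 440 for AC50.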

The nature of assay [2]: AP1 Signaling Pathway (AID 357). Note: % is set by controls: 0 for no effect and ±100 for the full control effect. The note with it: ME-180 AP-1-bla reporter, EGF-induced, beta-lactamase ratio, 5 h; at 7.69 µM (top of the series) unless noted. An outline of the steps: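 In this screen, ME-180 cells in Opti-MEM with 0.5% dialyzed FBS received EC50 EGF and compound titrations for 5 h. AP-1 reporter beta-lactamase was detected via CCF4 ratio, giving AC50 for positive and negative modulators.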

Assay [3] can be described thus: NFAT Signaling Pathway (AID 444).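 Note: carbachol stimulus at about its EC50 of 1 µM final; % is set by controls: 0 for no effect and ±100 for the full control effect.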 The conditions noted are these: Jurkat NFAT-bla M1, carbachol, beta-lactamase ratio, 5 h; at 7.69 µM (top of the series) unless noted. An outline of the steps:
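Jurkat cells carrying an NFAT-driven β-lactamase reporter and co-transfected muscarinic M1 receptor were treated with compound plus carbachol (1 uM final, an EC50 level) for 5 h at 37 °C. CCF4 loading followed for 1 h at RT; 460/530 nm ratio gave %activity.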

A short description of assay [4]: Stat Signaling Pathway (AID 446).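 Note: ME-180 cervical cancer cells given 40 pM IL-6 alongside compound; SIE-controlled beta-lactamase reporter measured as 460/530 nm FRET emission ratio; % is set by controls: 0 for no effect and ±100 for the full control effect.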 The note with it: ME-180 SIE beta-lactamase reporter, IL-6 stimulated, 5 h; at 7.69 µM (top of the series) unless noted. An outline of the steps: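 ME-180 SIE-bla cells; overnight plating; cpd + IL-6 40 pM, 5 h, 37 C; LiveBLAzer 2.5 h RT; 460/530 nm emission ratio. Normalized to 300 pM IL-6 and 125 nM JAK inhibitor controls.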
Assay [5] concerns the target Glucocorticoid receptor (Homo sapiens) (UniProt P04150). As to the kind of experiment: GR-GFP Redistribution (AID 450;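 active = compounds whose dose series gives a full or clear partial fitted curve of increased nuclear translocation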; note: potency is the fitted concentration of half-maximal effect). The note with it: U2OS GR-GFP nuclear translocation, laser cytometry, 2 h.
Assay [6] has the same target. As to the kind of experiment: GR-EFC Redistribution (AID 451; calls by dose curve; note: potency is the fitted concentration of half-maximal effect). The note with it: CHO-K1 GR-EFC translocation, beta-gal luminescence, 2 h. The method, boiled down: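 CHO-K1 cells stably expressing nuclear-localized β-gal enzyme acceptor and GR fused C-terminally to the enzyme donor fragment; ligand-driven nuclear translocation restores β-gal by complementation. Compounds titrated up to 46 uM final, 2 h at 37 °C; luminescence read.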

For assay [7], the target named is Mitogen-activated protein kinase 10 (Mus musculus) (UniProt Q61831). As to the kind of experiment: JNK3 AlphaScreen Assay (AID 530).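 Note: kinase came from lysate of stimulated human HepG2 cells; signal reports phosphorylation of biotinylated GST-cJun 1-79 at Ser73 with 10 µM ATP; % is set by controls: 0 for no effect and ±100 for the full control effect.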 The note with it: JNK3 lysate, c-Jun phosphorylation; series mostly up to 11.4 µM. An outline of the steps: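 Inhibitors reduce antibody binding to phosphorylated biotin-cJun, lowering AlphaScreen luminescence. Lysates from HepG2 cells pre-activated by IL-1beta plus TNF-alpha supplied JNK3; compounds were titrated.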

Assay [8] has as its target 3',5'-cyclic-AMP phosphodiesterase 4B (Homo sapiens) (UniProt Q07343). The assay is described as follows: qHTS Assay for Inhibitors of PDE-IV (AID 607; active = well fitted activation curve with a large enough effect in the main read-out, with a control signal flat, not every such curve was filed as active; note: % of control where 0% means no effect). The conditions noted are these: HEK293 ACTOne CNG channel cells, membrane potential fluorescence; series mostly up to 22.9 µM. The method, boiled down: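 ACTOne HEK293 cells carry a modified cAMP-gated CNG channel and express endogenous PDE4; plated 1000 cells/well, compounds up to 22.9 uM final. Membrane-potential dye fluorescence (ex 535/em 590) was read; parental cells received 10 uM forskolin + 100 uM RO 20-1724.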

Sequence of Glucocorticoid receptor (Homo sapiens) (P04150 whole entry, looked up, the tested form may be a part): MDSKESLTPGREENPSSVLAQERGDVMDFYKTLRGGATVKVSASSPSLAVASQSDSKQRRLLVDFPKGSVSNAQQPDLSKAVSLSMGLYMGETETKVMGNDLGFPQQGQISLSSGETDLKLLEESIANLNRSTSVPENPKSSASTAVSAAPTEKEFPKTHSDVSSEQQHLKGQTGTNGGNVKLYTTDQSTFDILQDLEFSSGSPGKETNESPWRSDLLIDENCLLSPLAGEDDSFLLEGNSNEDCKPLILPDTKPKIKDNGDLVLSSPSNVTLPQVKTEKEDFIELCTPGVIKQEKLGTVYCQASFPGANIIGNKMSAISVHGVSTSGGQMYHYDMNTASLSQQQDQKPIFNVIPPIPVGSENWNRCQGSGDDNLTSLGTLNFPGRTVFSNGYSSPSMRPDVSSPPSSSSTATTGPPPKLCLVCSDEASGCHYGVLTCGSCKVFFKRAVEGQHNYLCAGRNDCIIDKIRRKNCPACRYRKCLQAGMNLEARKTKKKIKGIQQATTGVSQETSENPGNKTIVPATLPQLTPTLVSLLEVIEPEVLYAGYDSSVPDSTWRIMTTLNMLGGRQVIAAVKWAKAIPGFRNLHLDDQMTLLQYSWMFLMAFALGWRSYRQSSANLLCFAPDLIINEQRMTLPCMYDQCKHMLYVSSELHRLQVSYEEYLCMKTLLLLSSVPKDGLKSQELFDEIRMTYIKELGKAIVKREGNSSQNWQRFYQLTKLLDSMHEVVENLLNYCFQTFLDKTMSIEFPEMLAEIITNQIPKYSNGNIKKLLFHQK
Sequence of 3',5'-cyclic-AMP phosphodiesterase 4B (Homo sapiens) (Q07343 whole entry, looked up): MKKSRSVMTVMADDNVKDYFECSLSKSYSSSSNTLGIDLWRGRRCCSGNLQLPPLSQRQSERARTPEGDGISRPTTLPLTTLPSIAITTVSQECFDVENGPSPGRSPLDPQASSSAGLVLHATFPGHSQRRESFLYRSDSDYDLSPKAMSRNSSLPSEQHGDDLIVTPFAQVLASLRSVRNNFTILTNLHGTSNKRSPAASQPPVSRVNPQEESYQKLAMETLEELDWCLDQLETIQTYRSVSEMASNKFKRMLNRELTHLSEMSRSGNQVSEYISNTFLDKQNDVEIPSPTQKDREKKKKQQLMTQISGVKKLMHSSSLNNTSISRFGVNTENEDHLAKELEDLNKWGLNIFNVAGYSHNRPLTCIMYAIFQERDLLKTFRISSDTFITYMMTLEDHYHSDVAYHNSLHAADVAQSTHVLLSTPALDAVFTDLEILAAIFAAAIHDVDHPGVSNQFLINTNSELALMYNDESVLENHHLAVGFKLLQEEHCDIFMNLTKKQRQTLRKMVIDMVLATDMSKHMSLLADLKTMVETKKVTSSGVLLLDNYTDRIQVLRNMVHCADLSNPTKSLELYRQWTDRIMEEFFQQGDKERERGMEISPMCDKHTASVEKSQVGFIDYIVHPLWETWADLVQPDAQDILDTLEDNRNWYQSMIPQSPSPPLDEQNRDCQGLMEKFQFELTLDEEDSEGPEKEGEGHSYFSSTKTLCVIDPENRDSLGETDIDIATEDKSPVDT
Sequence of Lysosomal acid glucosylceramidase (Homo sapiens) (P04062 whole entry, looked up): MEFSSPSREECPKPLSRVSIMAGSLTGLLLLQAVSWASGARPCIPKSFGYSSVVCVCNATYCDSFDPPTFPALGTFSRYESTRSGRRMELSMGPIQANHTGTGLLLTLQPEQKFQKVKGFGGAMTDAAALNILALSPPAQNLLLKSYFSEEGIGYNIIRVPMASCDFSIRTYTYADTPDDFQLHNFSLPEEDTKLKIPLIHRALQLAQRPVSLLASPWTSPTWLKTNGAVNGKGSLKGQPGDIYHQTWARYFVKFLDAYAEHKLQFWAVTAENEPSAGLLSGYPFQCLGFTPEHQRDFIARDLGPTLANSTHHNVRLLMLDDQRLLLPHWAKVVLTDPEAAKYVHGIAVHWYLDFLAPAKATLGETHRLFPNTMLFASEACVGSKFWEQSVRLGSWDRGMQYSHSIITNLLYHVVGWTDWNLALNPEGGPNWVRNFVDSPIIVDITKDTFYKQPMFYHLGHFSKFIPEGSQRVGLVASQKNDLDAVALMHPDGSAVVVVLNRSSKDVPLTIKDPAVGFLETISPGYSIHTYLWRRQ

For `NC1(C(=O)OCc2ccccc2)CCCC1`, the Potency in assay [1] was > 11.4 µM; in assay [5] it was > 46 µM; in assay [6] it was > 9.22 µM. Besides, the activity change, negative = inhibition is 8.77% in assay [2] and -4.79% in assay [3]. Moreover, in assay [4], the activity, negative = inhibition was 3.45%. Further, the Potency entry in assay [7] and in assay [8] was “inactive” each time.

On to `COc1ccc(Br)c2c1C[C@H](C(=O)O)CC2`, for which the results for the Potency in assay [1], in assay [5] and in assay [6] were > 11.4 µM, > 46 µM and > 9.22 µM, respectively. In addition, the results for the activity change, negative = inhibition in assay [2] and in assay [3] were 12.4% and 2.11%, respectively. In assay [4], the activity, negative = inhibition is -1.98%. The Potency result in assay [7] and in assay [8] was “inactive” in each case.

With `O=C1c2cccc(O)c2C(=O)c2c(O[C@@H]3O[C@H](CO)[C@@H](O)[C@H](O)[C@@H]3O)cccc21`, the Potency in assay [1] was 2.95 µM (active); in assay [5], > 46 µM; in assay [6] it was > 9.22 µM. In addition, the values for the activity change, negative = inhibition in assay [2] and in assay [3] were 29.9% and 5.22%, respectively. For the same compound, in assay [4], the activity, negative = inhibition was 8.12%. Also, the Potency entry in assay [7] and in assay [8] was “inactive” each time.

As for `CN(C)C[C@@H](O)c1ccc(Cl)c2ccccc12`, the Potency in assay [1] is > 11.4 µM; in assay [5] it was > 46 µM; in assay [6], > 9.22 µM. Also, the results for the activity change, negative = inhibition in assay [2] and in assay [3] were 13.3% and -4.99%, respectively. Also, the activity, negative = inhibition in assay [4] was 18.4%. Further, the Potency entry in assay [7] and in assay [8] was “inactive” throughout.

For the compound `O=C(O)CSc1ccccc1C(=O)O`, the Potency is > 11.4 µM in assay [1], > 46 µM in assay [5] and > 9.22 µM in assay [6]. Besides, the activity change, negative = inhibition is 9.97% in assay [2] and -5.26% in assay [3]. The activity, negative = inhibition in assay [4] is -2.73%. Further, the Potency entry in assay [7] is “inactive”.

With `Nc1nc(SCc2ccccn2)c2ncn(C3CCCC3)c2n1`, the Potency is > 11.4 µM in assay [1], > 46 µM in assay [5] and > 9.22 µM in assay [6]. The activity change, negative = inhibition is -14.6% in assay [2] and 9.85% in assay [3]. In addition, the activity, negative = inhibition in assay [4] was 4.58%. Also, in assay [7], the Potency entry was “inactive”.

On to `OC(Cc1cccnc1)(c1ccccc1)c1ccccc1`, for which the Potency was > 11.4 µM in assay [1], > 46 µM in assay [5] and > 9.22 µM in assay [6]. In addition, the activity change, negative = inhibition in assay [2] is 5.37%; in assay [3], -25.6%. In addition, the activity, negative = inhibition in assay [4] is -5.74%. Also, the Potency result in assay [7] and in assay [8] was “inactive” throughout.

Regarding `O=S(=O)(O)n1ccnc1` (tested in a mixture with another compound), the Potency in assay [1] is > 11.4 µM; in assay [5], > 46 µM; in assay [6], > 9.22 µM. Also, the activity change, negative = inhibition in assay [2] is -2.09%; in assay [3], 6.55%. The activity, negative = inhibition in assay [4] was 0.01%. The Potency entry in assay [7] and in assay [8] was “inactive” in each case.

`COc1ncc2nc(C)c(=O)n(C)c2n1`: the Potency is > 11.4 µM in assay [1], > 9.22 µM in assay [5] and > 46 µM in assay [6]. Also, the figures for the activity change, negative = inhibition in assay [2] and in assay [3] were -15% and -2.54%, respectively. Moreover, the activity, negative = inhibition in assay [4] was -2.89%. Further, the Potency entry in assay [7] and in assay [8] was “inactive” each time.

Consider `CC1(C)S[C@@H]2[C@H](NC(=O)C3(N)CCCCC3)C(=O)N2[C@@H]1C(=O)O`, for which the Potency in assay [1] is > 11.4 µM; in assay [5], > 46 µM; in assay [6], > 9.22 µM. Further, the activity change, negative = inhibition in assay [2] was -5.88%; in assay [3], 9.48%. For the same compound, in assay [4], the activity, negative = inhibition is 0.508%. Also, the Potency result in assay [7] was “inactive”.
